TAG inh: inhibitors of triacylglycerol accumulation; AID 651582; 230,000 tested, 0.66% active; inhibition, % at 12.5 µM; H9c2 cells, Nile Red lipid (TAG) fluorescence; cells loaded with 200 µM oleic acid;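 active = pattern-corrected inhibition of lipid staining of at least 50% with the nuclear-stain viability signal not falling by more than 50%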;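 also: 0% = DMSO wells and 100% = triacsin C control wells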
aSyn UTR inh: MLPCN primary screen, SNCA 5' untranslated region. alpha-synuclein 5'UTR reporter, inhibitor activity. inhibition, % (tested at 7.5 µM). 300,000 tested, 0.82% active; in the data active = inhibition above about 60%;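 also: H4 neuroglioblastoma cells stably carrying SNCA 5'UTR luciferase fusion; 0% = DMSO wells and 100% = positive control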
Shn3 3UTR inh: reduces Shn3 3'UTR luciferase signal in osteoblasts | Clone20 osteoblast Shn3 3'UTR firefly luciferase, 24 h | inhibition, % at 12.5 µM | 360,000 tested, 0.52% active | AID 588674;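 active = mean inhibition of at least 75% with every replicate also reaching 75%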;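 also: 0% = median of neutral control wells and 100% = pilot-screen positive control compound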
Gli-Sufu block: blocks Gli-Sufu signaling in a luciferase reporter; Sufu-KO-LIGHT fibroblasts, Gli luciferase reporter luminescence; inhibition, % at 5 µM; 340,000 tested, 0.74% active; AID 588413;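 active = inhibition above about 55%, limit read from the data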;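 also: 0% = DMSO-treated cells and 100% = wells with medium but no cells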
697 NFkB inh: inhibitors of the PMA/ionomycin-induced NF-kB reporter in 697 B cells. 330,000 tested, 0.33% active. 697 B-cell NF-kB luciferase reporter, 16 h. inhibition, % at 4 µM; in the data active = inhibition above about 35%
Jurkat NFkB inh: inhibitors of the PMA/ionomycin-induced NF-kB reporter in Jurkat cells. PMA/ionomycin-induced NF-kB luciferase reporter, luminescence. inhibition, % at 4 µM. 330,000 tested, 0.53% active. AID 435003; in the data active = inhibition above about 50%
Jurkat NFkB conf: lowers PMA/ionomycin-induced NF-kB signal in Jurkat cells; shares compounds with Jurkat NFkB inh; AID 435020; inhibition, % at 4 µM; Jurkat NF-kB luciferase, 16 h; 2,700 tested, 27% active;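 active = inhibition reaching about 45% at 4 µM in either replicate, limit read from the data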;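 also: plate controls were PMA/ionomycin stimulated DMSO wells for no effect and unstimulated DMSO wells for full effect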
697 NFkB conf: inhibitors of the PMA/ionomycin-induced NF-kB reporter in 697 B cells, retest | 2,000 tested, 35% active | 697 B-cell NF-kB luciferase, 16 h | inhibition, % at 4 µM | shares compounds with 697 NFkB inh; in the data active = inhibition mostly above about 28%, no sharp cut-off; inactive = mostly below about 22%
Starred values were filed as active, the others as inactive; i = inactive; ? = inconclusive; . = no result shown. Only some compounds are listed: those with a hit (about 2.3% of all), similar ones and a draw of the others.

SMILES	TAG inh	aSyn UTR inh	Shn3 3UTR inh	Gli-Sufu block	697 NFkB inh	Jurkat NFkB inh	Jurkat NFkB conf	697 NFkB conf
Cc1cccc(S(=O)(=O)N(C)C[C@@H]2OCc3cnnn3CCCC(=O)N([C@@H](C)CO)C[C@@H]2C)c1	5	.	7	.	.	.	.	.
COc1ccc(C(=O)Nc2nnc(SCC(=O)Nc3ccc(NC(C)=O)cc3)s2)c(OC)c1	6	-63	-115	-26	71*	-207	-129	61*
O=C(NCc1cccs1)C1CCN(S(=O)(=O)c2cccs2)CC1	.	15	18	-20	12	-8	.	.
COc1ccc2oc(-c3ccccc3)c(C(=O)N(C)C)c2c1	-8	18	-18	-8	-20	-8	.	.
O=C(C[n+]1cc(Br)cc2ccccc21)c1ccc(Cl)cc1	.	-14	-7	-4	11	-20	.	.
Cc1ccsc1/C=C/c1ccc2ccccc2n1	.	34	8	-51	-162	-165	-105	.
CCN1/C(=C/c2ccc3cc(C)ccc3[n+]2CC)Sc2cc(C)c(C)cc21	-99	.	35	91*	65*	93*	74*	80*
COc1ccc(NC(=O)CN(c2ccc(C)cc2)S(=O)(=O)c2c(C)nn(C)c2C)cc1OC	.	-15	9	0	-2	7	.	.
COC(=O)c1c(NC(=O)c2ccc(C(=O)c3ccccc3)cc2)sc2c1CC(C)(C)NC2(C)C	20	.	-29	.	.	.	.	.
COc1ccc(-c2cc3nc(C)n(N)c(=O)c3s2)cc1	1	115*	89*	76*	53*	80*	83*	49*
CSc1ccc(/C=N/Nc2ccc(Cl)c(C(=O)O)c2)cc1	-3	-134	-28	-197	-370	-114	.	-26
CCOC(=O)N1CCC(N2C(=O)c3ccccc3C2Nc2ccc(C)cc2)CC1 (stereo not drawn)	-4	4	2	8	-7	2	.	.
CC12CCC(C(=O)Nc3cccc(Cl)c3)(C(Br)C1=O)C2(C)C (stereo not drawn)	.	33	14	-3	-5	0	.	.
O=C(/C=C\Nc1cccc(F)c1)c1ccc2c(c1)OCO2	-1	54	11	-161	-411	-171	-142	-228
COc1ccc(-[n+]2c(C)cc(/C=C3\Sc4ccccc4N3C)cc2C)cc1	-112	-3	88*	.	100*	86*	27	-22
COc1ccc2nc(NC(=O)c3ccccc3F)sc2c1	0	-27	-39	-105	-279	-154	-116	-318
Cc1nc2c(ccc3nc(NC(=O)c4ccc5c(c4)OCCO5)sc32)s1	.	-117	-49	-107	-255	-116	.	-223
Cc1oc(-c2ccc(-c3ccccc3)cc2)nc1CN1CCN(CC(=O)N(C)C)CC1	2	-143	-51	-79	-267	-15	.	-263
CCOc1ccccc1CNC(=O)c1cc2oc3ccccc3c2n1C	29	?	0	3	-359	-33	.	-163
c1ccc2c(c1)CCN(c1ncnc3c1[nH]c1ccccc13)C2	-132	-102	89*	79*	43*	50*	59*	24
CCCCCCCCn1ccc(=N)cc1	-18	62*	.	38	78*	80*	73*	64*
COc1ccc(OC)c(/C=N/NC(=O)CCc2c(C)n[nH]c2C)c1	-6	5	-10	0	7	-17	.	.
COc1cc(NCc2ccccc2O)c2ncccc2c1	.	18	1	1	-5	10	.	.
CCN1/C(=C/c2ccc3cc(C)ccc3[n+]2CC)Sc2ccccc21	.	100*	84	89*	86*	96*	69*	49*
Cc1ccc(C(=O)/C=C\Nc2ccc(C)c(C)c2)cc1	.	-195	-52	-62	-146	-162	-18	.
SMILES	TAG inh	aSyn UTR inh	Shn3 3UTR inh	Gli-Sufu block	697 NFkB inh	Jurkat NFkB inh	Jurkat NFkB conf	697 NFkB conf
C=C1/C=C(\C)[C@](C)(O)C[C@H](O)CC(=O)[C@H](O)[C@@H](O)[C@H](C)C[C@H](C)OC(=O)/C(C)=C/CC/C=C/[C@@H]2O[C@H]2C[C@H](C)C1	.	.	.	.	37*	57*	12	17
O=C(Nc1ccc([N+](=O)[O-])cc1)C(=O)Nc1cccc(C(=O)O)c1	7	102*	86*	-138	46*	56*	67*	23*
Clc1ccc2nc(N3CCN(c4ccccc4)CC3)sc2c1	-161	-109	-44	-115	-271	-139	.	-208
CN(C(=O)OC(C)(C)C)c1ccc(-c2nc3ccccc3s2)cc1	-8	104*	81	90*	66*	69*	90*	48*
CCn1c(/C=C/c2ccccc2)nc2ccccc21	.	-157	4	-82	-135	-170	-134	.
Cc1ccc(OCC(=O)NC2=NCCS2)cc1	.	-20	-10	-6	-2	-46	.	.
COc1ccc(N2CCN(c3ccc4nnc(CCC(=O)Nc5ccc(C)cc5)n4n3)CC2)cc1	19	-8	-1	3	-12	6	.	.
C#CC(=O)N(c1ccc(OC)cc1OC)C(C(=O)NC1CCCC1)c1cccs1 (stereo not drawn)	43	92*	83	57*	97*	90*	67*	104*
